# Rows were chosen to be rich in hits. Some 9.4% of all compounds tested hit in one or more screens of this group.
# HPGD inh: blocks human HPGD enzyme activity; P15428; purified HPGD, NADH fluorescence kinetic, PGE2 substrate; Potency, µM, inactives show at the highest dose activity change, negative = inhibition, hits mostly inhibitors; 150,000 tested, 4.3% active; AID 894; active = well fitted inhibition curve with a large enough effect, not every such curve was filed as active; inconclusive = small, poorly fitted or top-dose-only effect, or another doubt; inactive = no such curve, though single readings can be large or run the other way; also: potency is read from the fitted curve at half-maximal effect; % is scaled to controls: 0 for no effect and ±100 for the full control effect
# Target sequence (P15428 whole entry, looked up): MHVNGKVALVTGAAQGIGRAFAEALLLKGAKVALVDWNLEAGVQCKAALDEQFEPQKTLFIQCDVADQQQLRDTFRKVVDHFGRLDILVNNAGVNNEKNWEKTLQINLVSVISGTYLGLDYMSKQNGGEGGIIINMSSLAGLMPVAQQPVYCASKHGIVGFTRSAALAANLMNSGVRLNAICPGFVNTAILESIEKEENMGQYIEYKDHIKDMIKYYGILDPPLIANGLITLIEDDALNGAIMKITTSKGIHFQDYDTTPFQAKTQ
#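 NADH formation kinetics: reaction with 30 uM PGE2 and 1 mM NAD+ (final), 20 nM enzyme, Tris-HCl pH 8 with Tween 20, after 15 min compound preincubation at room temperature. Fluorescence change, last versus first of five reads.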
# IMPase Li inh: IMPase inhibition in cells with lithium potentiation | 210,000 tested, 0.35% active | CHO-M1 cells, IP1 TR-FRET (IP-One), carbachol + lithium | Potency, µM (doses to about 59.4 µM), without a hit: at the highest dose activity, negative = IMPase inhibition, hits mostly inhibitors;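 also: IP1 builds up when IMPase is blocked and the TR-FRET signal falls; potency is read from the fitted curve at half-maximal effect; plate controls were basal vehicle for no effect and high inhibitor control for full effect; nearly all actives have a fitted effect of over 50% in size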
#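 Concentration–response in CHO-M1 cells, lithium-potentiated; 30 min at 37C. IP1 detected by competitive TR-FRET after 10 min lysis at RT. Hill-fitted AC50.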
# ALDH1A1 inh: inhibitors of human aldehyde dehydrogenase 1A1; P00352; Purified ALDH1A1, NADH fluorescence, propionaldehyde substrate; Potency, µM (highest dose often 75.3 µM), for inactives: at the top dose activity, negative = inhibition, usual class: inhibitors; 220,000 tested, 7.3% active; AID 1030; active = well fitted inhibition curve with a large enough effect, not every such curve was filed as active; inconclusive = small, poorly fitted or top-dose-only effect, or another doubt; inactive = no such curve, though single readings can be large or run the other way;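 also: potency is read from the fitted curve at half-maximal effect; plate controls were no enzyme wells and a reference inhibitor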
# HTT aggregate: inhibitors of mutant huntingtin aggregate formation in PC12 cells; PC12 HttQ103-GFP aggregates, Acumen cytometry, 40 h; Potency, µM (series often up to 46.1 µM), for inactives: at the highest dose activity change, negative = inhibition, most hits filed as inhibitors; 220,000 tested, 1.1% active; AID 1688; also: potency is read from the fitted curve at half-maximal effect; % is scaled to controls: 0 for no effect and ±100 for the full control effect; nearly all actives have a fitted effect of over 60% in size
#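 Inducible Q103 Huntingtin exon 1–GFP PC12 line, 1500 cells/well in phenol red free DMEM with 5% equine and 5% calf serum. Tebufenozide 100 nM induced expression; compounds titrated; aggregates quantified by cytometry.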
# HTT ATP protect: Huntington cell model cytoprotection by ATP luminescence; 230,000 tested, 0.14% active; PC12 HTT-Q103 induced, cytoprotection, ATP luminescence, 40 h; Potency, µM (titrated, usually from 56.4 µM), for inactives: cytoprotection (ATP increase), actives largely listed as activators; also: potency is read from the fitted curve at half-maximal effect; % of control where 0% means no effect; nearly all actives have a fitted effect of over 45% in size
#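 Compounds added alongside 100 nM tebufenozide, which induces toxic Q103 huntingtin exon 1-GFP in stable PC12 cells; surviving cells quantified by luminescent ATP measurement. Medium: phenol red-free DMEM, 5% equine and 5% calf serum.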
# IMPase inh: cell-permeable inhibitors of inositol monophosphatase (IMPase); P97697; inhibition (IP1 accumulation), % at 46.1 µM; 120,000 tested, under 10 active; CHO-M1 cells, IP1 accumulation, HTRF TR-FRET ratio; active = well fitted curve in the direction sought with a large enough effect in the signal ratio, not every such curve was filed as active; inconclusive = small, poorly fitted or top-dose-only effect, or a change in a side signal; inactive = no such curve, though single readings can be large or run the other way; the % refers to the signal ratio;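 also: cells stimulated with carbachol in lithium chloride buffer; plate controls were DMSO basal wells for no effect and reference inhibitor wells for full effect; higher means more IMPase inhibition seen as more IP1 and lower FRET ratio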
# Target sequence (P97697 whole entry, looked up): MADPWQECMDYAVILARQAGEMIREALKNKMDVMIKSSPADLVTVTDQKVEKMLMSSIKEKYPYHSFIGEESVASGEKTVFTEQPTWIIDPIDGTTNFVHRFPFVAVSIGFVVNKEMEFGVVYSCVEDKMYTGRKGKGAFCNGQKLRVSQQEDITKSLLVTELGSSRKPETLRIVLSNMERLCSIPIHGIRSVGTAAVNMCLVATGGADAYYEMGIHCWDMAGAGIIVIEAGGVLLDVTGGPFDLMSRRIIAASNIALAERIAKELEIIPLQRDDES
#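 The IP-One HTRF competitive assay in carbachol-stimulated CHO-M1 cells quantifies cellular IP1. Compounds spanned up to 46 uM final, and activity is expressed as AC50 from concentration-response fits of the ratio and donor data.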
# Numbers without * were called inactive; ? = inconclusive; . = no result given; [ ] = dose if it differs, or a comment. Unless noted, calls follow the shape of the dose curve; as a rule, active = well fitted curve in the direction sought with a large enough effect; inconclusive = small, poorly fitted or top-dose-only effect, or another doubt; inactive = no such curve, though single readings can be large; an effect the other way counts as inactive or inconclusive.
SMILES,HPGD inh,IMPase Li inh,ALDH1A1 inh,HTT aggregate,HTT ATP protect,IMPase inh
COc1ccc(C2C(C(=O)c3ccccc3)N3c4ccccc4C=CC3C2[N+](=O)[O-])cc1 (stereo not drawn),.,13.3%,25.1µM*,17.8µM*,-70.4%,.
CCCSc1nnc2c(n1)OC(CC)N(C(C)=O)c1ccccc1-2 (stereo not drawn),.,.,.,.,.,-3.4
COc1ccc(C(=O)N2CCC3(CCCN(Cc4ccccc4)C3)CC2)cc1,-7.8%,17.2%,-4.8%,.,29.3%,.
COC(=O)[C@@H](NC(=O)O[C@@H]1C(=O)c2cc(OC)ccc2O[C@H]1c1ccc(OC)c(Br)c1)C(C)C,-18.8%,18.9%,-7.2%,.,-12.1%,.
Cc1cc(-n2c(C)cc(C(=S)N3CCOCC3)c2C)ccc1Br,10µM*,12.6%,11.2µM*,-4.9%,30.6%[10 µM],.
CCc1cc2c(=O)n(Cc3ccco3)c(SCc3c(C)noc3C)nc2s1,-12.1%,39.8%[38.3 µM],22.4µM*,-4.2%,-26.0%[10 µM],6.7
COc1ccc(CCN2C(=O)CC(NC34CC5CC(CC(C5)C3)C4)C2=O)cc1OC (stereo not drawn),.,6.0%,10µM*,-1.9%,13.1%,.
O=C(Cn1cc(C(=O)C2CCCCC2)c2ccccc21)Nc1ccccc1Cl,.,.,.,.,.,2.7
C/C(CCC12CC3CC(CC(C3)C1)C2)=N\NC(N)=S,-13.0%,-22.7%[38.3 µM],?,-15.0%[9.22 µM],2.82µM*,1.0
O=C(C1=C(O)C(=O)N(CCc2ccccc2)C1c1cccnc1)c1ccco1 (stereo not drawn),-31.6%,4.47µM*,17.8µM*,5.9%,-6.8%,?
Fc1ccc(CNc2nc3ccc(Cl)cc3n3nnnc23)cc1,.,.,.,.,.,1.3
CCOC(=O)c1c(-c2ccccc2)oc2ccc(N(C(C)=O)S(=O)(=O)c3ccc(CC)cc3)cc12,.,.,.,.,.,0.6
Cc1ccc2c(c1)sc1nc(=O)n(-c3ccccc3)c(=O)n12,.,.,.,11.9%[9.22 µM],-25.7%[10 µM],.
COc1ccc(C2CC(=O)c3c(O)cc(O[C@H]4OC(COC5OC(C)C(O)C(O)[C@@H]5O)C(O)C(O)C4O)cc3O2)cc1O (stereo partly drawn),-11.1%,0.5%,8.7%,.,.,.
C/C=C/C=C/C=O,-8.1%,-11.2%,25.1µM*,.,3.4%,.
Cn1c(SCc2nnc(-c3ccccc3)o2)nc2ccccc21,.,-6.3%,12.6µM*,1.1%,-5.5%,.
CN(C)c1ccc(/C(=N\O)c2ccccc2)cc1,?,22.7%[38.3 µM],?,-31.4%,10.7%[1.9 µM],0.0
CN1CCN(C(=O)CCCOc2ccc(Cl)cc2Cl)CC1,20µM*,16.7%[38.3 µM],?,2.3%,-65.7%,9.9
CC1=CC(C)(C)Nc2ccc(OC(=O)C(C)N3C(=O)c4ccccc4C3=O)cc21 (stereo not drawn),-15.1%,33.0%[38.3 µM],-11.7%,2.0%[9.22 µM],-13.1%[10 µM],-10.7[1.84 µM]
O=C(CN1CCNCC1)Nc1ccccc1Cl,-1.8%,16.7%[38.3 µM],-5.3%,16.5%,-1.5%,0.0
O=C(NC1CCCC1)c1cc2c(ccc3ccccc32)o1,?,37.8%[38.3 µM],?,11.2µM*,-37.8%,4.7
CN=C1C=CC(=C(c2ccc(N(C)C)cc2)c2ccc(N(C)C)cc2)C=C1,.,.,.,8.91µM*,-98.7%,.
N#Cc1c(SCC(N)=O)nc2c(c1-c1ccc(O)cc1)CCCC2,-23.5%,31.3%[38.3 µM],7.08µM*,-13.3%,-10.9%,-1.5
Cc1ccc(-c2c[nH]c(=S)n2-c2ccccc2)cc1,.,0.1%,1µM*,0.8%,3.8%[10 µM],.
O=c1[nH]c(CN2CCCCC2)nc2ccccc12,-7.8%,-15.1%[38.3 µM],-3.6%,6.3%,-17.4%,-3.4
SMILES,HPGD inh,IMPase Li inh,ALDH1A1 inh,HTT aggregate,HTT ATP protect,IMPase inh
COc1ccc(CCCC(=O)NC2CCCCC2)cc1,?,7.1%[38.3 µM],7.1%,4.8%,-8.4%,-4.7
C=CCn1c(C)c(C(C)=O)c(N2CCN(c3ccccc3)CC2)nc1=S,-22.5%,1.5%[38.3 µM],28.2µM*,2.7%,-21.4%,-10.5
COc1ccccc1-c1nnc2sc(COc3ccc(Cl)cc3)nn12,-24.1%,3.9%,11.1%,?,-22.2%[0.074 µM],7.3
Cc1sc2ccc3sccc3c2[n+]1C,.,24.2%,-98.3%,-0.8%[9.22 µM],0.9%[10 µM],.
COc1ccc(Nc2nnc(SCc3cc(=O)n4ccsc4n3)s2)cc1,31.6µM*,-0.8%[38.3 µM],14.1µM*,0.4%,-29.4%,2.8
CN(C)CCCSc1nc2ccccc2[nH]1,2.4%,-3.2%,21.3%[13.5 µM],.,3.7%[10 µM],.
CCN1C(=O)C(CC(=O)Nc2ccc(OC)cc2)N(Cc2cccnc2)C1=S (stereo not drawn),-10.1%,-6.3%[38.3 µM],?,-3.9%,.,3.9
COc1ccccc1-n1c(=S)sc2c(=O)n(Cc3ccco3)c(SC)nc21,-27.6%,33.4%[38.3 µM],20µM*,20.5%,6.3%[0.074 µM],-5.8
COC(=O)C1=NN(N=O)C2(CC(=O)N(c3cc(C)cc(C)c3)C2=O)C1 (stereo not drawn),31.6µM*,27.6%[38.3 µM],8.91µM*,6.4%,4.8%,2.1
COc1ccc(-c2cc(-c3ccccc3O)[nH]n2)cc1OC,-16.2%,2.8%[38.3 µM],-2.0%,9.1%,-15.8%,11.7
CCn1c(C)nc2cc(C(=O)NNC(=S)Nc3ccccc3Cl)ccc21,-25.1%,-2.4%,31.6µM*,4.4%,-3.3%[10 µM],1.4
O=C(CN1C(=O)C2C3C=CC(C3)C2C1=O)N1CC(=O)N(CCc2ccccc2)C(=O)C1 (stereo not drawn),-4.2%,1.2%,28.2µM*,-4.9%,20.2%[10 µM],8.9
NC(=O)SCC(=O)Nc1ccc(Cl)cc1,4.47µM*,-9.4%[38.3 µM],?,16.8%,-6.9%,-0.7
COc1ccc(NC(=O)CNS(=O)(=O)c2cccc3nonc23)c(OC)c1,?,15.0%[38.3 µM],12.6µM*,?,-25.7%,-12.9
O=C(O)CCCN1C(=O)/C(=C/c2ccc(-c3nc4ccccc4s3)o2)SC1=S,17.8µM*,14.7%,?,17.7%,25.9%[10 µM],4.0
O=C(CSc1ccccc1C(=O)O)NC12CC3CC(CC(C3)C1)C2,.,.,.,0.9%[9.22 µM],0.9%[10 µM],.
COc1nnc(-c2ccc(N3CCCCC3)c(NC(=O)c3ccccc3Cl)c2)c2ccccc12,.,.,.,.,.,8.4
O=C(NCCN1CCOCC1)c1cc(-c2ccc(O)cc2)on1,.,.,.,.,-29.0%,.
Cc1ccc(SCN2CCCCC2)cc1 (tested in a mixture with another compound),-14.3%,-2.9%,3.1%[13.5 µM],.,8.2%[10 µM],.
CSc1nc(N)nc(SCC(=O)c2ccccc2)c1C#N,-28.7%,18.3%[38.3 µM],?,-5.7%,-77.2%[0.074 µM],5.8
COCCNC(=O)c1cn(C)c2ccccc2c1=O,.,-6.9%,3.55µM*,6.3%,-50.0%,.
Cc1ccc(-c2nc(-c3ccccc3)no2)c(Cl)c1,39.8µM*,17.3%[38.3 µM],7.8%,-1.8%,-126.3%,-0.8

# Screening results: PubChem BioAssay, National Center for Advancing Translational Sciences (NCATS)
